Assay [1] addresses Sphingosine kinase 1 (Homo sapiens) (UniProt Q9NYA1). Particulars: at 1 µM.
The target of assay [2] is T1, Sphingosine kinase 2 (Homo sapiens) (UniProt Q9NRA0).
T1 sequence (whole entry): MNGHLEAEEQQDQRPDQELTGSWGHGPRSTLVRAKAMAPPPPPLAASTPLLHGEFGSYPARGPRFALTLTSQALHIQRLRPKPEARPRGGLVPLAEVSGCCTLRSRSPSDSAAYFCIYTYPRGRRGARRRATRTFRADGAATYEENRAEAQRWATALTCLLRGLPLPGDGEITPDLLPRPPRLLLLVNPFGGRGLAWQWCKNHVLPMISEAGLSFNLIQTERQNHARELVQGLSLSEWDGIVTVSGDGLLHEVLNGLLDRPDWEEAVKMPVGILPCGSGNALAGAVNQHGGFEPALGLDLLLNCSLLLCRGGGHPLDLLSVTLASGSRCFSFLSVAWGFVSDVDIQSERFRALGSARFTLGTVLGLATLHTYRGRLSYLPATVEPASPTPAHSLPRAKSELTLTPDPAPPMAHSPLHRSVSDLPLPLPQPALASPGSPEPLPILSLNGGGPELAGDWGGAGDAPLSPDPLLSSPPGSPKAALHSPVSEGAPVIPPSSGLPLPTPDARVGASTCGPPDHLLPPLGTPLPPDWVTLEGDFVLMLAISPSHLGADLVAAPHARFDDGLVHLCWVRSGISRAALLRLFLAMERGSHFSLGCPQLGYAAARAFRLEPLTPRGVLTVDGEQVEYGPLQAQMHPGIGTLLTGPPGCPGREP
Particulars: at 0.1 µM.

The target in assay [3] is T1, Sphingosine kinase 2 (Homo sapiens). Particulars: at 1 µM.
The target of assay [4] is Casein kinase II subunit alpha (Homo sapiens) (UniProt P68400). The note with it: at 0.1 µM.
Assay [5] shares this target. The note with it: at 1 µM.
The target in assay [6] is T2, Inhibitor of nuclear factor kappa-B kinase subunit alpha (Homo sapiens) (UniProt O15111).
T2 sequence (whole entry): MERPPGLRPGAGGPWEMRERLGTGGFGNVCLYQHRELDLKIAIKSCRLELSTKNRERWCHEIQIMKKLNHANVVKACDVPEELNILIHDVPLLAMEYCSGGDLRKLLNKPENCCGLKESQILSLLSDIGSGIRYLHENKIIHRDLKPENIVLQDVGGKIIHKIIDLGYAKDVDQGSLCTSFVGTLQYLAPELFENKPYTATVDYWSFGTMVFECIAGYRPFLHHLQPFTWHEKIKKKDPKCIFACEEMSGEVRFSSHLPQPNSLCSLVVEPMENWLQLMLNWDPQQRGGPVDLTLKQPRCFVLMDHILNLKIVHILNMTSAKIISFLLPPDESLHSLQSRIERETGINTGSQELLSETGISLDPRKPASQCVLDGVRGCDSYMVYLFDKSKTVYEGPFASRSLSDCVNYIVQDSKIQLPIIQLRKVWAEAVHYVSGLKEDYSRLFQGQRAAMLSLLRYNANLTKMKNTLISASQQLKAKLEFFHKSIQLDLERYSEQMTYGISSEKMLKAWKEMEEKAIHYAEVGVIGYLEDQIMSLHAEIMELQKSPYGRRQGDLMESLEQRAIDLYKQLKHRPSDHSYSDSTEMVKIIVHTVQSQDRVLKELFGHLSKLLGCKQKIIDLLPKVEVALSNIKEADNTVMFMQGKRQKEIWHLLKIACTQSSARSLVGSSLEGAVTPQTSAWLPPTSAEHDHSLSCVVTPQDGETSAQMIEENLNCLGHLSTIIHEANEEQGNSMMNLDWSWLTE
Particulars: at 0.1 µM.

In assay [7] the target is T2, Inhibitor of nuclear factor kappa-B kinase subunit alpha (Homo sapiens). The note with it: at 1 µM.
Assay [8] has as its target T3, Inhibitor of nuclear factor kappa-B kinase subunit beta (Homo sapiens) (UniProt O14920).
T3 sequence (whole entry): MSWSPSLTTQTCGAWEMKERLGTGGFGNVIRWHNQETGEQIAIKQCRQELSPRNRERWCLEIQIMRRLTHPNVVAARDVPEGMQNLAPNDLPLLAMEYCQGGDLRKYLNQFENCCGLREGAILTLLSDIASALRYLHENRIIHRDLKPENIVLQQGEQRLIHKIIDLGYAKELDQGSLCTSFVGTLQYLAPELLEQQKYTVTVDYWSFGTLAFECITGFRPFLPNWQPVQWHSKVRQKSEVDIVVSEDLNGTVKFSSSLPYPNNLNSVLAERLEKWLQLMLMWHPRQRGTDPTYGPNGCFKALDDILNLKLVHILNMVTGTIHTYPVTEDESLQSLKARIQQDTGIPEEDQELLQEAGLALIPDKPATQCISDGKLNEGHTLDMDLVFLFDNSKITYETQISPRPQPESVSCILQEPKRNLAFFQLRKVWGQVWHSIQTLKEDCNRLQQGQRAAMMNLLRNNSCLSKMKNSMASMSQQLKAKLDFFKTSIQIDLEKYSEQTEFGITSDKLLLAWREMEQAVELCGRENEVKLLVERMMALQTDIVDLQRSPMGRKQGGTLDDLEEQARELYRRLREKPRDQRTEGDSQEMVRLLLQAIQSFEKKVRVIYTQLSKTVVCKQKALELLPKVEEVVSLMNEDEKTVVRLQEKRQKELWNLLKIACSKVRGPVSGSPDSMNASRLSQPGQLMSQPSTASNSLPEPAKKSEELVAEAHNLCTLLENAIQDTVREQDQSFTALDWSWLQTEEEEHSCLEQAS
The note with it: at 0.1 µM.

For assay [9], the target named is T3, Inhibitor of nuclear factor kappa-B kinase subunit beta (Homo sapiens). The note with it: at 1 µM.
Assay [10] deals with T4, Inhibitor of nuclear factor kappa-B kinase subunit epsilon (Homo sapiens) (UniProt Q14164).
T4 sequence (whole entry): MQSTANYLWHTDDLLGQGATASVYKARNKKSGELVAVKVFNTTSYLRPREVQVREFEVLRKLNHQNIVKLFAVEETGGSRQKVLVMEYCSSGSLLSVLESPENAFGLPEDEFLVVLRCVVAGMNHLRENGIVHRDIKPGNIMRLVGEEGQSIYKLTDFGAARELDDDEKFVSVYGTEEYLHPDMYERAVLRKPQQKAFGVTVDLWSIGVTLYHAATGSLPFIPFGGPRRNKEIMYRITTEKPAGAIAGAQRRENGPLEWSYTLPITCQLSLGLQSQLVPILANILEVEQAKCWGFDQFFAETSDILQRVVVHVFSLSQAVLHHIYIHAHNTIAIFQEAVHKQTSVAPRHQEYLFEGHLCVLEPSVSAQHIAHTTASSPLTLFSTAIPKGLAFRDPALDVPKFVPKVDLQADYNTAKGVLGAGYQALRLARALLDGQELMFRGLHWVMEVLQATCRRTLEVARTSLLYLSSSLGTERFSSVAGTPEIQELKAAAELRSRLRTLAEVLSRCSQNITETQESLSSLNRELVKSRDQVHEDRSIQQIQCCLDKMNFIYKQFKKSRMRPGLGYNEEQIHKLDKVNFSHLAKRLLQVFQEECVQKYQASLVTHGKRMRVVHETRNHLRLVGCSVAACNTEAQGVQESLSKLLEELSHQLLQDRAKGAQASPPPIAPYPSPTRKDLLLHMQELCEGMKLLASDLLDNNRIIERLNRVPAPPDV
The note with it: at 0.1 µM.

Assay [11] concerns the target T4, Inhibitor of nuclear factor kappa-B kinase subunit epsilon (Homo sapiens). Particulars: at 1 µM.
The target in assay [12] is T5, Serine/threonine-protein kinase Nek1 (Homo sapiens) (UniProt Q96PY6).
T5 sequence (whole entry): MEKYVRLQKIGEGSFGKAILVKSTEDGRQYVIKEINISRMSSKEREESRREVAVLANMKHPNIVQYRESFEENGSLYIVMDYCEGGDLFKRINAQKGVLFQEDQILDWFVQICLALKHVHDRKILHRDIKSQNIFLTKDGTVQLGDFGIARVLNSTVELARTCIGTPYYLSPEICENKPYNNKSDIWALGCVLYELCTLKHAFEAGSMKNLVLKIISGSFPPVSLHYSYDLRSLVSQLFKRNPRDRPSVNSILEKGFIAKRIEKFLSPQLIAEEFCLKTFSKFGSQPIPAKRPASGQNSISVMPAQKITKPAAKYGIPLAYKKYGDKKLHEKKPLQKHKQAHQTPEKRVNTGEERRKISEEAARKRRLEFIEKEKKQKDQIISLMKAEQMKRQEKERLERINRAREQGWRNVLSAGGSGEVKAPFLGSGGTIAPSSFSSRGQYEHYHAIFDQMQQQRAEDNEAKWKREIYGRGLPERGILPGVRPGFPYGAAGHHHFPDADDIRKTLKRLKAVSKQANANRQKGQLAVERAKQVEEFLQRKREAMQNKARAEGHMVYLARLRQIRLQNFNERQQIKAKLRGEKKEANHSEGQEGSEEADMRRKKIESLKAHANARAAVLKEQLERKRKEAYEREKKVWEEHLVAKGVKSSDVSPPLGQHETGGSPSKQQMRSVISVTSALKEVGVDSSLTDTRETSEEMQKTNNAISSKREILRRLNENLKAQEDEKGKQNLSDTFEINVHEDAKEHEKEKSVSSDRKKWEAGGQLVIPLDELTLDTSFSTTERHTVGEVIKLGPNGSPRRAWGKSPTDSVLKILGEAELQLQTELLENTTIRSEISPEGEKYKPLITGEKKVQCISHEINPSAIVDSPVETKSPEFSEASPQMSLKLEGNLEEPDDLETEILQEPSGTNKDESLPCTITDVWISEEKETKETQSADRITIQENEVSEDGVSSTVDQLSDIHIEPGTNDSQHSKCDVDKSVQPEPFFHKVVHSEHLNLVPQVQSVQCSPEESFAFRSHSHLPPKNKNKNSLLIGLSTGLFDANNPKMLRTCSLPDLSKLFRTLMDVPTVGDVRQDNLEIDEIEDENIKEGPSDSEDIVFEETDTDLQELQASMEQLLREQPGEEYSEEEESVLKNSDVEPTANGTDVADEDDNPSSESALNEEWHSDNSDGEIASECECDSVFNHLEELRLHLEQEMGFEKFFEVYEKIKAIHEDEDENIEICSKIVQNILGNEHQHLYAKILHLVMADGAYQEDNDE
The note with it: at 0.1 µM.

Assay [13] deals with T5, Serine/threonine-protein kinase Nek1 (Homo sapiens). The note with it: at 1 µM.
Assay [14] addresses T6, Serine/threonine-protein kinase Nek2 (Homo sapiens) (UniProt P51955).
T6 sequence (whole entry): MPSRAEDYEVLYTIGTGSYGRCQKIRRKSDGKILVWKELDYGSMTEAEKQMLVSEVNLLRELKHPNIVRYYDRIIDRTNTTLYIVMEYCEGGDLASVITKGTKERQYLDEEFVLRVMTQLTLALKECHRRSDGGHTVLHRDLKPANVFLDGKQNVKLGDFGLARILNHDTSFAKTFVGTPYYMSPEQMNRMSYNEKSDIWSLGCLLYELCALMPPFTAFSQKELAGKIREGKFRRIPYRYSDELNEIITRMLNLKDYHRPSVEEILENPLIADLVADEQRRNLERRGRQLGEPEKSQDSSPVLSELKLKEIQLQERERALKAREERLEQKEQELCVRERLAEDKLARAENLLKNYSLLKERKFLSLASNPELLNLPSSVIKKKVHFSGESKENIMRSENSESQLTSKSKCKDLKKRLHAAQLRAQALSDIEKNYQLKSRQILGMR
Particulars: at 0.1 µM.

The target of assay [15] is T6, Serine/threonine-protein kinase Nek2 (Homo sapiens). The note with it: at 1 µM.
For assay [16], the target named is Serine/threonine-protein kinase Nek6 (Homo sapiens) (UniProt Q9HC98). The note with it: at 0.1 µM.
The target is the same in assay [17]. Particulars: at 1 µM.
Assay [18] has as its target Serine/threonine-protein kinase Nek7 (Homo sapiens) (UniProt Q8TDX7). The note with it: at 0.1 µM.
Assay [19] has the same target. Particulars: at 1 µM.
In assay [20] the target is T7, Serine/threonine-protein kinase Nek9 (Homo sapiens) (UniProt Q8TD19).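 Further: reported value is the mean percent inhibition of NEK9.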
T7 sequence (whole entry): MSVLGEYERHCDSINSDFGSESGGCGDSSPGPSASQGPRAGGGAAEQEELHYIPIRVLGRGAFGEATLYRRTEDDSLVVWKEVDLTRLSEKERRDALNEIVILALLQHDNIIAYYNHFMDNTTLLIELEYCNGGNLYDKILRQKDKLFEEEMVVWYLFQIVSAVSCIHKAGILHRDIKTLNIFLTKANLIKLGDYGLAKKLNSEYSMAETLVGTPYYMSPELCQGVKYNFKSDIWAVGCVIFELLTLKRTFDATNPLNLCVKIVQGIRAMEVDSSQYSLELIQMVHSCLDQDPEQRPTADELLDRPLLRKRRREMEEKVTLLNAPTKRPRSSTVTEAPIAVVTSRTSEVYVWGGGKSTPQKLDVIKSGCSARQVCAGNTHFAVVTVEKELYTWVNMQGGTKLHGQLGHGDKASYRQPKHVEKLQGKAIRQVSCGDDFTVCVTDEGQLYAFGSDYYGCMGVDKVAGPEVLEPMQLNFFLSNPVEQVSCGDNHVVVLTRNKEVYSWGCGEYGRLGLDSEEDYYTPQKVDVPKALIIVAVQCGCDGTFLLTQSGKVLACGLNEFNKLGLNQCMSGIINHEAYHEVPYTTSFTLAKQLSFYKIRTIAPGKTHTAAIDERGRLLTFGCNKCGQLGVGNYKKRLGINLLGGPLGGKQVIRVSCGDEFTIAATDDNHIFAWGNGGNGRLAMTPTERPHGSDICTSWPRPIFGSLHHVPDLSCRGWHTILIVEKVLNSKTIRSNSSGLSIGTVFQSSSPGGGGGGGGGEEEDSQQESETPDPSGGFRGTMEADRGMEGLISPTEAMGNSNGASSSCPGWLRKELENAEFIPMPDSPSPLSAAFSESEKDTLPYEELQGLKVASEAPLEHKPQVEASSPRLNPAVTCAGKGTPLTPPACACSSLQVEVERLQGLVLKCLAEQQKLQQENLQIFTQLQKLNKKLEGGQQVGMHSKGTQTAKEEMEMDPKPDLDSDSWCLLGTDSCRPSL
The note with it: at 0.1 µM.

Our source for the inhibition values is ChEMBL document CHEMBL1961873, “Compounds: GSK PKIS; Assays: Nanosyn kinase panel” (2012).

Sequence of Serine/threonine-protein kinase Nek7 (Homo sapiens) (Q8TDX7 whole entry, looked up): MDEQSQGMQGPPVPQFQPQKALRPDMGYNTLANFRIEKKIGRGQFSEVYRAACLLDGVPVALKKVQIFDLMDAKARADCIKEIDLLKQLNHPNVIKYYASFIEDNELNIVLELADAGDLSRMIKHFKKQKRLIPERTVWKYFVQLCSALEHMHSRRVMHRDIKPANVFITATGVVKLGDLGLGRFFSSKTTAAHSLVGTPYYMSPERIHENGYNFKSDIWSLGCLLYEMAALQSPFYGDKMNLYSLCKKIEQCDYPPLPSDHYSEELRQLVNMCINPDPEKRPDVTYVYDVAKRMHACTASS
Sequence of Casein kinase II subunit alpha (Homo sapiens) (P68400 whole entry, looked up): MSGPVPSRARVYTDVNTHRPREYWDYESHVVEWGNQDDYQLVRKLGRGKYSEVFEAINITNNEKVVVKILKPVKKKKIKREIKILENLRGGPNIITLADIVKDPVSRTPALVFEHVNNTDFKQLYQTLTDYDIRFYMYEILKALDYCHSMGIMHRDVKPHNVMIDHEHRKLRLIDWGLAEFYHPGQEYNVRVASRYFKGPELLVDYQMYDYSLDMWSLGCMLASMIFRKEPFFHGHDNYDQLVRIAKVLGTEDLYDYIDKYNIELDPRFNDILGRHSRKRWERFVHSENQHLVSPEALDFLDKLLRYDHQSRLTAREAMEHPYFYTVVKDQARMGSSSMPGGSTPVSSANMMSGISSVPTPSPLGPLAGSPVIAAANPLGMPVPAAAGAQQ
Sequence of Serine/threonine-protein kinase Nek6 (Homo sapiens) (Q9HC98 whole entry): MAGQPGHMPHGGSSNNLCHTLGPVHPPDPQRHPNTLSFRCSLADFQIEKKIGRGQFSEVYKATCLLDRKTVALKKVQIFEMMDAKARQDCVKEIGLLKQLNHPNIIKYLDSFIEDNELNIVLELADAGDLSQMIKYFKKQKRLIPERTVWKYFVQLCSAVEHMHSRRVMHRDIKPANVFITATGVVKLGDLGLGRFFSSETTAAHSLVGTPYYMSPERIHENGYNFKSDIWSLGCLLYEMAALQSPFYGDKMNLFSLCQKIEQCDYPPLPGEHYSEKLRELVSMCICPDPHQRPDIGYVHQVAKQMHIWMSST
Sequence of Sphingosine kinase 1 (Homo sapiens) (Q9NYA1 whole entry): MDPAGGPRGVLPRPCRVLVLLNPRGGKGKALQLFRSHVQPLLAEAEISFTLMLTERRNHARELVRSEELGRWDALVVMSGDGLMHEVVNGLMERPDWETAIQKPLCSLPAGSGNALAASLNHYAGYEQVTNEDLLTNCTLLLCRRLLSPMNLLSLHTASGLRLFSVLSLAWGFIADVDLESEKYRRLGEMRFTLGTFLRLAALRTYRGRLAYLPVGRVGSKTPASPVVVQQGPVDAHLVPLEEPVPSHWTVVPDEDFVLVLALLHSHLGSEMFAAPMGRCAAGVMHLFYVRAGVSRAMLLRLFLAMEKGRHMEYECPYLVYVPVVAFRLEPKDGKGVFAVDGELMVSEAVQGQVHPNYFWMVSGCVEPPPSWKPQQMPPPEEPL

As to `COc1cccc(Nc2nccc(-c3cnn4ncccc34)n2)c1`, the inhibition was -2.02% in assay [1]; 0.58% in assay [2]; -1.48% in assay [3]; 8.12% in [4]; 40.9% in [5]; 11.6% in assay [6]. For the same compound, the inhibition in assay [7] came to 53.6%; in assay [8] it was 5.19%; in assay [9] it was 27.1%; in assay [10], 3.06%; in assay [11], 18.1%; in assay [12] it was 3.3%. Moreover, the inhibition was 18.3% in assay [13]; 4.5% in assay [14]; 5.64% in [15]; 3.79% in assay [16]; 1.04% in [17]; -0.48% in assay [18]. For the same compound, the inhibition amounted to 4.19% in assay [19] and 10.7% in [20].
